Results filed as inconclusive are left out. The source made the active and inactive calls. Calls follow the shape of the dose curve; as a rule, active = well fitted cell-killing curve with a large enough effect in the repeat runs; inconclusive = weak or mixed curves; inactive = flat fitted curve, though single readings scatter.
Assay: qHTS assay to identify small molecule antagonists of the TGF-beta/Smad signaling pathway - cell viability counter screen (AID 1346824); also: nearly all actives have a fitted effect of over 50% in size
Conditions: SBE-bla HEK293T viability, CellTiter-Glo luminescence; series mostly up to 76.8 µM; viability change, negative = cytotoxic: at the top concentration
From the text: U.S. Tox21 Program National Center for Advancing Translational Sciences [NCATS] NIH Chemical Genomics Center [NCGC] U.S. Environmental Protection Agency [EPA] National Institutes of Environmental Health Sciences [NIEHS] National Toxicology Program [NTP] U.S. Food and Drug Administration [FDA] Tox21 Assay Overview: Transforming growth factor beta (TGF-beta) superfamily consists of a large number of structurally related dimeric proteins that act as hormones or local mediators in regulating a wide range of biological functions. This superfamily includes TGF-betas themselves, the bone morphogenetic proteins (BMPs) and the activins. These ligands induce oligomerization of serine/threonine receptor kinases and phosphorylate the cytoplasmic signaling molecules of Smad protein family. CellSensor SBE-bla HEK 293T cell line (Life Technologies, Carlsbad, CA), responsive to TGF-beta was used to screen Tox21 10K compound library for identification of agonists/antagonists of the Smad signaling pathway. This cell line contains a beta-lactamase reporter gene under control of the Smad binding element (SBE) stably integrated into HEK 293T cells. Also cytotoxicity of the compounds was tested in parallel by measuring the cell viability using CellTiter-Glo assay system in the same wells.
Tox21 Assay Protocol Summary: SBE-bla HEK 293T cells were dispensed at 4,000/well in 5 uL of assay medium into black wall/clear-bottom 1536-well plates using a Multidrop Combi (ThermoFisher Scientific, Waltham, MA) dispenser. After the assay plates were incubated at 37 C and 5% CO2 for an overnight, 23 nL of compounds dissolved in DMSO, positive controls or DMSO only was transferred to the assay plate by a Pintool station (Kalypsys, San Diego, CA). Compound transfer was followed by the addition of 1 uL of 0.25 ng/mL TGF-beta1 or assay buffer using two separate tips of Flying Reagent Dispenser (FRD, Aurora Discovery, San Diego, CA). The assay plates were incubated at 37 C and 5% CO2 for 5 hr. One uL of LiveBLAzer B/G FRET substrate (Life Technologies) was added using a Flying Reagent Dispenser (FRD, Aurora Discovery, San Diego, CA) and the plates were incubated at room temperature for 2 hr. Fluorescence intensity (405 nm excitation, 460 nm and 530 nm emissions) was measured using an Envision plate reader (PerkinElmer, Shelton, CT). For cytotoxicity read, 4 uL of CellTiter-Glo reagent (Promega Corporation, Madison, WI) was added to each well of the assay plates using FRD. After 30 min incubation at room temperature, the luminescence intensity was measured using ViewLux plate reader (PerkinElmer).
% is scaled to controls: 0 for no effect and ±100 for the full control effect; potency is read from the fitted curve at half-maximal effect.

SMILES	viability change, negative = cytotoxic	Potency
CCCCCCCCCCC=O	-1.85% (inactive)	–
O=C(OC[C@H]1O[C@@H](OC(=O)c2cc(O)c(O)c(OC(=O)c3cc(O)c(O)c(O)c3)c2)[C@H](OC(=O)c2cc(O)c(O)c(OC(=O)c3cc(O)c(O)c(O)c3)c2)[C@@H](OC(=O)c2cc(O)c(O)c(OC(=O)c3cc(O)c(O)c(O)c3)c2)[C@@H]1OC(=O)c1cc(O)c(O)c(OC(=O)c2cc(O)c(O)c(O)c2)c1)c1cc(O)c(O)c(OC(=O)c2cc(O)c(O)c(O)c2)c1	3.78% [at 15.8 µM] (inactive)	–
COc1cc(/C=C/C(=O)O[C@H]2CC[C@]34C[C@]35CC[C@]3(C)[C@@H]([C@H](C)CCC=C(C)C)CC[C@@]3(C)[C@@H]5CC[C@H]4C2(C)C)ccc1O	0.709% [at 35.3 µM] (inactive)	–
Oc1cccc2cc3cccc(O)c3c(O)c12	-3.05% (inactive)	–
COCCCC/C(=N\OCCN)c1ccc(C(F)(F)F)cc1	-12.6% [at 35.3 µM] (inactive)	–
COc1ccc(-c2ccc3cc(C(=O)O)ccc3c2)cc1C12CC3CC(CC(C3)C1)C2	-1.51% [at 35.3 µM] (inactive)	–
C[C@@H]1C[C@H]2[C@@H]3CCC4=CC(=O)C=C[C@]4(C)[C@@]3(Cl)[C@@H](O)C[C@]2(C)[C@@]1(OC(=O)c1ccco1)C(=O)CCl	-13% [at 35.3 µM] (inactive)	–
OCCCCCCCCCCCCBr	-7.79% (inactive)	–
CC(C)(C)C1CCC(CC2=C(O)c3ccccc3C(=O)C2=O)CC1 (stereo not given)	-22.2% [at 35.3 µM] (inactive)	–
Oc1ccc(N=Nc2ccccc2)cc1	-1.46% (inactive)	–
CCCCN1CCCC[C@H]1C(=O)Nc1c(C)cccc1C	-27.3% [at 35.3 µM] (inactive)	–
CSc1ccc2c(c1)C(N1CCN(C)CC1)Cc1ccccc1S2 (stereo not given)	-12.3% [at 35.3 µM] (inactive)	–
CC1=NC(C)OC1C (stereo not given)	7.47% (inactive)	–
CCC(C)(C)C1CCCCC1OC(C)=O (stereo not given)	-6.43% (inactive)	–
O=C(O)c1c(Cl)cccc1Cl	-6.87% (inactive)	–
CCCCN1C(=O)[C@@H]([C@H](O)C2CCCCC2)NC(=O)C12CCN(Cc1ccc(Oc3ccc(C(=O)O)cc3)cc1)CC2	18.5% (inactive)	–
CCCCC(CC)CN=C(N)NC(N)=NCCCCCCN=C(N)NC(N)=NCC(CC)CCCC (stereo not given)	–	19 µM (active)
Clc1ccc2nsnc2c1NC1=NCCN1	-3.84% [at 35.3 µM] (inactive)	–
O=CC=C(c1ccccc1)c1ccccc1	-15% (inactive)	–
Cc1cccc(CN2CCN(C(c3ccccc3)c3ccc(Cl)cc3)CC2)c1 (stereo not given)	-23.1% [at 35.3 µM] (inactive)	–

SMILES	viability change, negative = cytotoxic	Potency
CC[C@H]1O[C@]2(CC[C@@H]1C)C[C@@H]1C[C@@H](C/C=C(\C)C[C@@H](C)/C=C/C=C3\CO[C@@H]4[C@H](O)C(C)=C[C@@H](C(=O)O1)[C@]34O)O2	–	54.5 µM (active)
Clc1ccc2cc3ccccc3cc2c1	-1.09% (inactive)	–
O=C(c1ccc(O)cc1O)c1ccc(O)cc1O	–	inactive
Cc1cc(O)c(C(C)(C)C)cc1Sc1cc(C(C)(C)C)c(O)cc1C	–	48.9 µM (active)
ON=C1CCCC1	2.3% (inactive)	–
CCOc1ccc2nc3cc(N)ccc3c(N)c2c1	-0.403% [at 35.3 µM] (inactive)	–
COc1ccc(CN2CCN(C(c3ccc(F)cc3)c3ccc(F)cc3)CC2)c(OC)c1OC	–	16.9 µM (active)
COc1c(C)c2c(c(O)c1C/C=C(\C)CCC(=O)O)C(=O)OC2	-13.7% [at 35.3 µM] (inactive)	–
CN(C)[C@@H]1C(=O)C(C(N)=O)=C(O)[C@@]2(O)C(=O)C3=C(O)c4c(O)ccc(Cl)c4[C@@H](O)[C@H]3C[C@@H]12	0.523% [at 35.3 µM] (inactive)	–
OCCN(CCO)c1nc(N2CCCCC2)c2nc(N(CCO)CCO)nc(N3CCCCC3)c2n1	-1.91% [at 35.3 µM] (inactive)	–
CCCCC(CC)COC(=O)c1ccccc1C(=O)O (stereo not given)	3.81% (inactive)	–
CCCCCCCCOC(=O)c1ccc(O)cc1	–	inactive
O=[N+]([O-])c1ccccc1Nc1ccccc1	-10.9% (inactive)	–
C[n+]1cc2c3c(ccc2c2ccc4cc5c(cc4c21)OCO5)OCO3	–	4.65 µM (active)
CN(C)CCCOC1(Cc2ccccc2)CCCCCC1	0.0086% [at 35.3 µM] (inactive)	–
CN(C)c1ccc(SC#N)cc1	2.05% (inactive)	–
OCc1c[nH]c2ccccc12	-0.878% (inactive)	–
O=c1[nH]cnc2nc[nH]c12	10.1% [at 35.3 µM] (inactive)	–
O=C(OCC(COC(=O)c1ccccc1)(COC(=O)c1ccccc1)COC(=O)c1ccccc1)c1ccccc1	7.4% (inactive)	–
c1cc(C(c2ccc(OCC3CO3)cc2)c2ccc(OCC3CO3)cc2)ccc1OCC1CO1 (stereo not given)	-19.2% (inactive)	–

Source: PubChem BioAssay (Tox21)
